Data on 25 compounds can be found in PubChem BioAssay (Tox21).

“And” between values parts separate entries of the source, which are not always exact repeats. Equal entries are not always repeated. Records with an inconclusive call do not appear. Entries that show only a call come without a potency. The source made the active and inactive calls. Calls follow the shape of the dose curve; as a rule, active = well fitted inhibition curve with a large enough effect in the repeat runs; inconclusive = weak or mixed curves; inactive = no such curve, though single readings can be large or run the other way.
Potency is read from the fitted curve at half-maximal effect.

Aromatase (Homo sapiens), sequence (P11511 whole entry, looked up): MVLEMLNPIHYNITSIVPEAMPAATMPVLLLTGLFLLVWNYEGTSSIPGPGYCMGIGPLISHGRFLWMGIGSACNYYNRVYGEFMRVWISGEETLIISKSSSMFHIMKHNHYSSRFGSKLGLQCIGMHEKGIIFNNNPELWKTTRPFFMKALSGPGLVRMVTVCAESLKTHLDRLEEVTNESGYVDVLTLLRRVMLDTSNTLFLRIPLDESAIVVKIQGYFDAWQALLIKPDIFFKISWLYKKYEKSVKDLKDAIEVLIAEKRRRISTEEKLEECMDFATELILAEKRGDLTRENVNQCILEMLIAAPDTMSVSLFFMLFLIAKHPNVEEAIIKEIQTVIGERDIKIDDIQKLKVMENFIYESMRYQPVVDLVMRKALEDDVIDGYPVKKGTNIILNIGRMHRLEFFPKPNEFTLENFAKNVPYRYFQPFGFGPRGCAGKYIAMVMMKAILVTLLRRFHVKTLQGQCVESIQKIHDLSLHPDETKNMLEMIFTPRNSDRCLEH

The test has as its target Aromatase (Homo sapiens) (UniProt P11511). Description: qHTS assay to identify aromatase inhibitors (AID 743083). Also: nearly all actives have a fitted effect of over 55% in size. To be noted: MCF-7 aro ERE, testosterone-driven ERE luciferase, 24 h; series mostly up to 70.3 µM. In general terms: In qHTS, concentration-response curves come from the screen itself.
As to `CCCCC(CC)COC(=O)CCCCC(=O)OCC(CC)CCCC` (stereo not given), the Potency entry is “inactive”.

As to `O=C(O)CCCC[C@@H]1SC[C@@H]2NC(=O)N[C@@H]21`, the Potency result is “inactive”.

As to `CCc1cccc(C)c1N`, the Potency entry is “inactive”.

As to `CC(=O)CC(=O)Nc1ccccc1C`, the Potency entry is “inactive”.

Take `O=C(O)c1cc(O)c(O)c(O)c1`: the Potency entry is “inactive”.

As to `C=C(C)C(=O)O[C@H]1C[C@@H]2CC[C@@]1(C)C2(C)C`, the Potency result is “inactive”.

As for `C#CCN(C)Cc1ccccc1`, the Potency result is “inactive”.

`Cc1ccc(N(C)C)cc1`: the Potency entry is “inactive”.

For the compound `O=C(O)c1ccccc1C(c1ccc(O)cc1)c1ccc(O)cc1`, the Potency result was “inactive”.

As to `Fc1ccc(Br)cc1`, the Potency entry was “inactive”.

Take `CCCCCCCCCCCCCCO`: the Potency entry was “inactive”.

For `O=[N+]([O-])c1ccc(/C=C/c2ccc([N+](=O)[O-])cc2S(=O)(=O)O)c(S(=O)(=O)O)c1`, the Potency entry was “inactive”.

For the compound `O=C=NCCCCCCN=C=O`, the Potency result was “inactive”.

For the compound `CC(c1cc2ccccc2s1)N(O)C(N)=O` (stereo not given), the Potency result was “inactive”.

For the compound `COS(C)(=O)=O`, the Potency result was “inactive”.

In the case of `Cc1cccc(O)c1`, the Potency entry is “inactive”.

Turning to `CN(C)CCCN`, the Potency result was “inactive”.

`CC(C)(N)CO`: the Potency result was “inactive”.

On to `c1c[nH]cn1`, for which the Potency entry is “inactive”.

As for `CCCCCCCCCCCCS`, the Potency result is “inactive”.

In the case of `COc1cc(Cc2cnc(N)nc2N)cc(OC)c1OC`, the Potency result was “inactive”.

Take `CCCCCCCCCC`: the Potency entry was “inactive”.

On to `CCN(CC)c1ccc(C(=O)c2ccccc2C(=O)O)c(O)c1`, for which the Potency result was “inactive”.

Take `FC(F)(F)c1ccc(Cl)c(Cl)c1`: the Potency entry was “inactive”.

As to `CC[C@H](C)C(=O)O[C@H]1C[C@@H](C)C=C2C=C[C@H](C)[C@H](CC[C@@H]3C[C@@H](O)CC(=O)O3)[C@H]21`, the Potency was 11.9 µM (active) and 34.9 µM (active) and 27.2 µM (active).
